# Assay outcomes: PubChem BioAssay, National Center for Advancing Translational Sciences (NCATS)
# AMA1-RON2 inh: inhibitors of Plasmodium falciparum AMA1-RON2 interaction; 360,000 tested, 0.2% active; AID 720542; Potency, µM (highest dose often 58.2 µM), without a hit: at the top dose activity change, negative = inhibition, actives largely listed as inhibitors; AlphaScreen AMA1-biotinylated RON2 peptide binding;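 further: 0% = vehicle wells and -100% = peptide control; nearly all actives have a fitted effect of over 45% in size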
#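 AMA1 (3D7) with his tag at 25 nM final met compounds first, then biotinylated RON2 peptide at 25 nM; detection used donor plus acceptor beads, 10 µg/mL apiece, read by AlphaScreen after 30 min at room temperature.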
# MARV entry inh: blocks Marburg virus binding to or entry into cells; 300,000 tested, 1.8% active; Potency, µM (doses to about 37.8 µM), for inactives: top-dose activity change, negative = inhibition, most hits filed as inhibitors; Marburg virus pseudotyped entry inhibition, cell reporter; AID 540276; calls by dose curve; tested in HEK293 cells
# AmpC no deterg: AmpC beta-lactamase inhibition without detergent; P00811; AmpC nitrocefin hydrolysis, absorbance 480 nm, 0.0001% Triton; Potency, µM (top dose mostly 57.1 µM), inactives show at the highest dose activity change, negative = inhibition, usual class: inhibitors; 330,000 tested, 0.52% active; AID 485341;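 further: plate controls were no compound for no effect and no enzyme for full effect; nearly all actives have a fitted effect of over 20% in size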
# Target sequence (P00811 whole entry, looked up): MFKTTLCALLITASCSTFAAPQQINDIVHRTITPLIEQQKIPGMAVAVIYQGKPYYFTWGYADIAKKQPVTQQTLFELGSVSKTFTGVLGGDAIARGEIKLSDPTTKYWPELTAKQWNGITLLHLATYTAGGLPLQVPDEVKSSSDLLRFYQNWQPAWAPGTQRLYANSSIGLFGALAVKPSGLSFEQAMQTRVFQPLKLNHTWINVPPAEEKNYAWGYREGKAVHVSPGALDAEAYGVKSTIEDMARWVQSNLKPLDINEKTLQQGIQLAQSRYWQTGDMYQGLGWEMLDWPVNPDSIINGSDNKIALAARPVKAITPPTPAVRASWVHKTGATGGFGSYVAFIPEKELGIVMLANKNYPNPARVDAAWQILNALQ
#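 20 mM phosphate pH 7.0 + 0.01% (detergent screen) or 0.0001% Triton X-100; 5.3 nM AmpC reagent; cpd preinc 15 min RT; nitrocefin (800 uM stock) to start; A480 q20 s × 4 min; Activity was normalised to no-enzyme and no-compound control wells.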
# Lassa entry inh: inhibitors of Lassa virus binding or cell entry | Lassa virus pseudotype entry inhibition, cell reporter | 300,000 tested, 1.2% active | Potency, µM (doses to about 37.9 µM), for inactives: at the top dose activity change, negative = inhibition, usual class: inhibitors | AID 540256; calls by dose curve; tested in HEK293 cells; further: nearly all actives have a fitted effect of over 50% in size
# AmpC detergent: inhibitors of E. coli AmpC beta-lactamase with detergent | 370,000 tested, 0.041% active | Potency, µM (doses to about 114 µM), for inactives: at the highest dose activity change, negative = inhibition, actives largely listed as inhibitors | AmpC hydrolysis of nitrocefin, absorbance 480 nm, 0.01% Triton | P00811 | AID 485294;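 further: 0% = no-compound wells and -100% = no-enzyme wells; nearly all actives have a fitted effect of over 25% in size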
#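 AmpC (5.3 nM in the dispensed reagent) in 20 mM phosphate pH 7.0 with 0.01% (detergent screen) or 0.0001% Triton X-100 was preincubated with compounds for 15 min at room temperature. Nitrocefin was then added from an 800 uM solution, and hydrolysis was followed at 480 nm.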
# * marks the source's active call; other numbers are inactive results; u = inconclusive; x = no result shown; [ ] = another dose, or the depositor's remark. Only some compounds are listed: those with a hit (about 2.3% of all), similar ones and a draw of the others. Unless noted, the call rests on the fitted dose curve; in most records, active means well fitted curve in the direction sought with a large enough effect; inconclusive means small, poorly fitted or top-dose-only effect, or another doubt; inactive means no such curve, though single readings can be large; an effect the other way counts as inactive or inconclusive. Unless noted, on the % scale 0 is the no-effect control and ±100 the full control effect; potency means the concentration at half of the fitted maximal effect.
SMILES,AMA1-RON2 inh,MARV entry inh,AmpC no deterg,Lassa entry inh,AmpC detergent
COc1ccc(-c2[nH]c(-c3cccc(OC)c3)nc2SCC(=O)Nc2ccc3c(c2)OCO3)cc1,x,-13.6%[46.1 µM],x,7.94µM*,-6.3%
O=[N+]([O-])c1ccc(-c2ccc(/C=N/Nc3nc(NCc4ccccc4)nc(N4CCOCC4)n3)o2)cc1,-14.4%,10µM*,-11.1%,7.6%[46.1 µM],-9.7%
COc1ccc([C@H]2/C(=C(\O)c3cnn(-c4ccccc4)c3C)C(=O)C(=O)N2CCN(C)C)cc1OC,x,2.9%[46.1 µM],x,x,x
NS(=O)(=O)c1cccc(NC(=O)COC(=O)Cc2ccc(S(=O)(=O)N3CCCCC3)s2)c1,0.0%,3.4%,31.6µM*,x,-5.2%
O=C(C1CCN(CCCc2ccccc2)CC1)N(CCc1ccccc1)Cc1ccccc1,-28.6%,u,68.5%,11.2µM*,u
O=C(COC(=O)c1ccccc1Nc1ccccc1)Nc1ccccc1,15.4%,-0.8%,7.08µM*,-15.1%,u
CCN(CC(=O)Nc1c(F)cccc1F)C(=O)c1ccc(N2CCCCC2)c([N+](=O)[O-])c1,10.4%,u,78.1%,7.08µM*,6.5%
Cc1ccc(Cn2c(=O)c3ccccc3n3c(-c4ccccc4)nnc23)cc1,x,4.8%[46.1 µM],x,-6.3%[46.1 µM],23.9%
CCCCCCCCCCCC(=O)NC(C(=O)OCC)C(O)c1cccc([N+](=O)[O-])c1 (stereo not given),8.3%,11.2µM*,-4.7%,u,2.6%
COCCN(CC(=O)NC1CCCCC1)C(=O)/C=C/C(=O)c1ccc(OC)cc1O,2.2%,11.2µM*,49.9%,12.6µM*,-3.4%
C=CCCN(Cc1ccc(C)cc1)S(=O)(=O)C=C,x,x,x,-0.4%[46.1 µM],x
Cc1cccc(C)c1OCCCn1c(CCNC(=O)C2CCCCC2)nc2ccccc21,x,-16.5%[46.1 µM],x,u,14.8%
CCOC(=O)/C=C1\Nc2ccccc2SC1=O,15.1%,-20.6%[46.1 µM],20µM*,-20.5%,-9.7%
O=C1NC(=O)N(CCc2ccc(F)cc2)C(=O)/C1=C\C=C\c1ccccc1,-7.3%,9.2%[46.1 µM],3.55µM*,x,-2.0%
CC(C)C(=O)N1CCN(c2ccc(NC(=O)c3ccc4c(c3)OCCO4)cc2Cl)CC1,-4.5%,6.51µM*,-14.8%,25.9µM*,0.3%
CCN(CC(=O)NCc1ccc(F)cc1)C(=O)c1oc2ccccc2c1C,-2.6%,8.91µM*,41.2%,u,-6.9%
O=C(O)c1ccc(S(=O)(=O)N[C@H](Cc2ccc(O)cc2)C(=O)O)cc1,x,x,-9.4%,x,u
COc1cccc(N2CCN(c3ncnc4c3[nH]c3ccc(F)cc34)CC2C)c1 (stereo not given),-22.2%,u,-18.1%,2.82µM*,2.8%
COc1ccc(-n2c(SCC(=O)Nc3nnc(C)s3)nc3c([nH]c4ccccc43)c2=O)cc1,x,x,x,-24.9%[46.1 µM],4.9%
O=C(NCc1ccc(F)cc1)c1ccc(S(=O)(=O)N2CCCC2)cc1,-10.6%,x,x,x,x
NS(=O)(=O)c1ccc(N=Nc2c(O)c(C(=O)O)cc3ccccc23)cc1,8.3%,x,22.4µM*,x,-10.4%
NC(=O)c1c(NC(=O)c2noc3c2CCCC3)sc2c1CCCC2,x,u,x,u,4.7%
COc1ccc(C2CC(=O)Oc3c(C(CCN4CCN(c5ccccc5)CC4)c4ccc(N(C)C)cc4)c(OC)cc(OC)c32)cc1 (stereo not given),11.2µM*,x,62.8%,x,-4.0%
COc1ccccc1C(=O)Nc1ccc(C(=O)OCc2cc(=O)n3c4c(sc3n2)CCCC4)cc1,x,x,x,-1.0%[46.1 µM],-2.4%
CC1=NC=CC2C1=Nc1ccccc12 (stereo not given),x,-0.6%,x,x,x
SMILES,AMA1-RON2 inh,MARV entry inh,AmpC no deterg,Lassa entry inh,AmpC detergent
COCCN1Cc2cc3cc(C)ccc3nc2SC1=Nc1cccc(OC)c1,41.5%,x,60.0%,x,0.5%
CSc1ccn(CC2CCC(Cl)CC2)c(=O)n1 (stereo not given),x,14.2%,x,x,x
Cc1cc(NC(=O)CSCC(=O)Nc2cc(C(F)(F)F)ccc2N2CCCCC2)no1,1.4%,-9.6%,x,-0.5%,x
CC(=O)N1c2ccc(S(=O)(=O)NCC3CCC(C(=O)NCCC(C)C)CC3)cc2CC1C (stereo not given),x,x,x,-5.2%[46.1 µM],2.3%
COc1ccc([C@H]2/C(=C(\O)c3ccccc3)C(=O)C(=O)N2c2ncccn2)cc1OC,x,1.0%,x,x,x
COc1ccc(NC(=O)Cn2cc(C(=O)C3CC3)c3ccccc32)cc1,21.3%,u,-13.6%,15.2%,0.2%
OCCN1CCN(CC(O)COC(c2ccc(F)cc2)c2ccc(F)cc2)CC1 (stereo not given),-11.1%,2µM*,17.1%,u,-3.3%
CC(=O)Nc1ccc(S(=O)(=O)NC(CC(=O)NCCCN2CCOCC2)C(C)C)cc1 (stereo not given),-1.0%,5.2%[46.1 µM],-9.5%,-3.9%,0.4%
C=CCc1cccc(/C=N/NC(=O)CCC(=O)Nc2ccc(F)cc2)c1O,25.6%,12.6µM*,-19.6%,u,-7.0%
CCOc1ccccc1NC(=O)Cc1csc(COc2cccc(C)c2)n1,x,-5.2%[46.1 µM],x,4.7%[46.1 µM],0.3%
COc1ccccc1CNC(=O)C1CCN(C2=NS(=O)(=O)C(c3ccc(C)c(C)c3)=C2C)CC1,x,x,x,-0.4%[46.1 µM],1.2%
CCOc1ccc(C(=O)Nc2cc(C)on2)cc1,2.1%,u,-19.2%,u,u
CC(C)(C)C(=O)O/N=C(\N)Cc1ccc(-c2csnn2)cc1,-0.5%,8.91µM*,-10.8%,u,-5.3%
CCN1C(=O)NC(c2cccc(C(F)(F)F)c2)C(C(C)=O)=C1C (stereo not given),x,12.2%[14.2 µM],x,u,x
Cc1cc(NC(=O)C(C)SCC(=O)OCC(=O)N(Cc2ccccc2)C(C)(C)C)no1 (stereo not given),25.0%,3.7%,25.6%,3.6%,-3.8%
COc1ccc2oc(C)c(C(=O)c3ccccc3)c2c1,7.0%,-0.1%[46.1 µM],x,8.2%,x
CCc1ccc(NC(=O)CSC2=C(C#N)C(c3ccco3)C3=C(CCCC3=O)N2)cc1 (stereo not given),-16.5%,-28.9%,-33.0%,u,u
COc1ccc(C(C)=O)cc1CSc1nnc(Nc2ccccc2)s1,-4.7%,18.4µM*,-40.0%,u,-8.3%
C/C(=N\NC(=S)Nc1ccc(F)cc1)c1ccc2c(c1)OCCO2,24.2%,1µM*,20µM*,u,-6.0%
CCCC(=O)Nc1ccc(Cl)c(NC(=O)c2cccnc2)c1,-0.3%,-18.0%,0.159µM*,1.6%,-3.0%
O=C1C=C(NC2=CC3OC(c4ccccc4)OCC3OC2=O)CCC1 (stereo not given),11.3%,u,-13.5%,10µM*,-18.1%
CC(Oc1ccccc1)C(=O)Nc1nc(-c2ccncc2)cs1 (stereo not given),7.7%,x,-28.3%,x,0.1%
CCCCCCCCNC(=S)NCCN1CCCCC1,0.3%,14.6µM*,28.2%,u,-4.5%
O=c1[nH]cnc2c1c(-c1ccccc1)cn2-c1cccc(Cl)c1,-12.7%,x,-20.2%,x,-11.7%
CC(=O)Nc1nc(-c2ccccc2)c(-c2ccccc2)o1,-3.2%,9.0%[46.1 µM],-15.0%,-11.4%,u
CC1CCCN(CCOCCOc2ccc(Cl)cc2Br)C1 (stereo not given),-25.6%,4.61µM*,46.1%,u,1.6%
